Results: PubChem BioAssay (NCATS)
Records with an inconclusive call do not appear. A call without a number means that no potency is given here. A number with no mark means an inactive call. Calls of active or inactive are those of the source. Calls come from the whole dose curve; as a rule, active = well fitted inhibition curve with a large enough effect; inconclusive = small, poorly fitted or top-dose-only effect; inactive = flat fitted curve, though single readings scatter.

target: Calcium and integrin-binding protein 1 (Homo sapiens) (UniProt Q99828); test: Primary qHTS for Identification of Calcium Integrin Binding Protein 1 (CIB1) Competitor (AID 1508620); conditions: CIB1-GST / FITC-alphaIIb peptide fluorescence polarization; series mostly up to 114 µM;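 note: GST tagged CIB1 binding a fluorescein labelled alphaIIb integrin peptide tracer; top concentration of the series differs between compounds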
Sequence (Q99828 whole entry, looked up): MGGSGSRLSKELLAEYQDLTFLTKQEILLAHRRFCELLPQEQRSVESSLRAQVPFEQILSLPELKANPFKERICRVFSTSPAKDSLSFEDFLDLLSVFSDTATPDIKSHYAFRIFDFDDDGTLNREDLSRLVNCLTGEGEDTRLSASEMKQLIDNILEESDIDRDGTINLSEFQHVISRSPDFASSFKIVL
Summary of the method: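 CIB1-GST (1 uM final) and compound incubated 15 min at room temperature before adding FITC-alphaIIb peptide tracer (100 nM final). Competition for binding read by fluorescence polarization (ex 480, em 540) after another 15 min at room temperature.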

Row | SMILES | Potency | activity change, negative = inhibition
1 | C=C1C(=O)OC2CC3(C)C(O)C(=O)C=C(C)C3CC12 (stereo unspecified) | inactive | –
2 | CCOC(=O)c1csc(Nc2ccc(Cl)cc2)n1 | inactive | –
3 | COc1ccc(C2=NC(c3ccc(Cl)cc3)C(c3ccc(Cl)cc3)N2C(=O)N2CCNC(=O)C2)c(OC(C)C)c1 (stereo unspecified) | inactive | –
4 | CCC(C)C(=O)OC12C(OC(C)=O)C(C)C3(O)C(C=C(CO)CC4(O)C(=O)C(C)=CC43)C1C2(C)C (stereo unspecified) | inactive | –
5 | c1cc(-c2cnn3cc(-c4ccc(N5CCNCC5)cc4)cnc23)c2cccnc2c1 | inactive | –
6 | CC1(C)SCCN(S(=O)(=O)c2ccc(Oc3ccncc3)cc2)[C@H]1C(=O)NO | inactive | –
7 | C=C1C(=O)O[C@@H]2C[C@H](C)[C@@H]3CC(=O)C(C)=C3C[C@H]12 | inactive | –
8 | CC1=CC2/C=C(\C)CCC(O)C(=O)C(O)CC(=O)C23C(=O)NC(CC(C)C)C3C1C (stereo unspecified) | inactive | –
9 | CO[C@H]1[C@@H](O)[C@H](O[C@H]2CC[C@@]3(C)C(CCC4C3CC[C@]35COC6(COC(=O)C6)C3CCC45O)C2)O[C@@H](C)[C@@H]1OC1OC(CO)C(OC2OC(CO)C(O)C(O)C2O)C(O)C1O (stereo partly specified) | inactive | –
10 | FC(F)(F)c1ccc(CNc2ccc(Cc3c[nH]c4ncc(Cl)cc34)cn2)cn1 | inactive | –
11 | Cn1c(=O)c2c(ncn2Cc2ccc(C(C)(C)C)cc2)n(C)c1=O | inactive | –
12 | Cc1cc2c(cc1N1C(=O)c3cccc4c(CCCO)ccc(c34)C1=O)n(C)c(=O)n2C | inactive | –
13 | CC(C)C[C@H](C(=O)O)c1cc(-c2ccc(C(F)(F)F)cc2)cc(-c2ccc(C(F)(F)F)cc2)c1 | inactive | –
14 | COc1ccc(S(=O)(=O)Nc2cc(Cl)cc(Cl)c2OC)cc1N1CCNCC1 | inactive | –
15 | COc1cc(CCO)ccc1O[C@@H]1O[C@H](CO)[C@@H](O)[C@H](O)[C@H]1O | inactive | –
16 | CC(=O)O[C@@H]1C[C@]2(C)[C@@]3(CCC4[C@@]5(C)CC[C@H](O[C@@H]6O[C@H](C(=O)O)[C@@H](O)[C@H](OC7OC(CO)C(O)C(O)[C@H]7O[C@@H]7O[C@@H](C)[C@H](O)[C@@H](O)[C@H]7O[C@@H]7OC[C@](O)(CO)[C@H]7O)[C@H]6OC6OC(CO)C(O)C(O)C6O)C(C)(C)C5CC[C@]42C)OC[C@@]12CCC(C)(C)CC23 (stereo partly specified) | – | -0.726% [at 12.4 µM]
17 | CC(C)C[C@@H]1NC(=O)[C@@H]2C[C@@]34C[C@@H]5[C@@]6(C)CCCC(C)(C)C6CC[C@@]5(C)N(c5ccccc53)[C@H]4N2C1=O (stereo partly specified) | inactive | –
18 | C=C(C)C(=O)O[C@H]1/C(C=O)=C\CC/C(CO)=C/[C@H]2OC(=O)C(=C)[C@@H]2[C@@H]1OC | inactive | –
19 | O=S(=O)(Nc1cc(Cl)c(Oc2cnc3ccccc3c2)c(Cl)c1)c1ccc(Cl)cc1Cl | inactive | –
20 | Cc1cc(OCCCS(C)(=O)=O)cc(C)c1-c1cccc(COc2ccc3c(c2)OCC3CC(=O)O)c1 (stereo unspecified) | inactive | –
21 | CC1(C)CC[C@]2(C(=O)O[C@@H]3O[C@H](CO)[C@@H](O)[C@H](O)[C@H]3O)CC[C@]3(C)C(=CCC4[C@@]5(C)CC[C@H](O[C@@H]6O[C@H](C(=O)O)[C@H](O)[C@H](O)[C@H]6O)C(C)(C)C5CC[C@]43C)[C@@H]2C1 (stereo partly specified) | inactive | –
22 | CC(=O)OC1C(OC(=O)c2ccccc2)C2C(=C(C)CCC2(C)C)C23CCC(C)(C2)C(=O)CC13 (stereo unspecified) | inactive | –
23 | CC(=O)O[C@@H]1CC[C@@]2(C)C(CC[C@]3(C)C2[C@H](O)C=C2[C@H]4[C@@H](C)[C@H](C)CC[C@]4(C)CC[C@]23C)[C@@]1(C)C(=O)O (stereo partly specified) | inactive | –
24 | CN(C)CCC(CSc1ccccc1)Nc1ccc(S(=O)(=O)NC(=O)c2ccc(N3CCN(Cc4ccccc4-c4ccc(Cl)cc4)CC3)cc2)cc1[N+](=O)[O-] (stereo unspecified) | inactive | –
25 | C=C1C(=O)O[C@@H]2/C=C(\CO)CC/C=C(/C=O)C[C@H](O)[C@@H]12 | inactive | –
26 | C/C=C(/C)C(=O)O[C@H]1C=C(CO)C(=O)[C@H](OC(=O)/C(C)=C/CO)[C@H]1C(C)C | inactive | –
